Screens: PubChem, several laboratories
Peg3 prom inh: reduces Peg3 promoter-driven luciferase expression in HeLa; inhibition, % at 20 µM; 1.7% of 360,000 active; HeLa PEG-Prom luciferase reporter, luminescence, overnight; AID 588405;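 active = inhibition of at least 50% at 20 µM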
KKLEB tox: reduces viability of KKLEB cystic fibrosis airway cells; KKLEB CF airway cells viability, ATPlite luminescence, overnight; stronger effect = lower value; cells stimulated with P. aeruginosa culture filtrate; 0.36% of 360,000 active; activity change (cytotoxicity), % at 5 µM;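 active = corrected activity change at or below -50% at 5 µM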
LGR2 antag: Drosophila LGR2 receptor signaling inhibition | HEK293 LGR2, CRE-luciferase, bursicon-stimulated, 4 h | inhibition, % at 9.99 µM | 0.35% of 380,000 active | AID 720647;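 active = drop in luminescence signal, shown as inhibition above about 50% in the replicate tests, limit read from the data, passing the limit was not always enough; inconclusive = probably only some replicates passing the limit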;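 also: agonist challenge used bursicon conditioned medium at about half maximal strength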
HSP90 inh: HSP90 refolding inhibition in rabbit reticulocyte lysate | luciferase refolding luminescence, 3 h | inhibition, % at 5.6 µM | 0.91% of 290,000 active;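 active = inhibition above the screen-wide mean plus 3 SD, computed separately per campaign, cut at about 16% in these data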;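 also: inhibitors lower the luminescence because luciferase stays unfolded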
CF NFkB inh: inhibitors of cystic fibrosis induced NF-kB. KKLEB NF-kB-GFP reporter, PAF-induced, GFP fluorescence overnight. inhibition, % at 5 µM. 0.86% of 360,000 active. AID 588850;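 active = at least 50% inhibition at 5 µM, scaled per plate between neutral and stimulator controls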;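 also: PAF is a Pseudomonas aeruginosa culture filtrate used as stimulus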
Mdm2-MdmX inh: human Mdm2/MdmX binding inhibition. O15151+Q00987. SaOS-2 split-luciferase Mdm2/MdmX complementation, luminescence. AID 485346. 3% of 330,000 active. inhibition, % at 8 µM;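 active = inhibition of at least 50% at 8 µM in the primary screen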
Target sequence (O15151 whole entry, looked up): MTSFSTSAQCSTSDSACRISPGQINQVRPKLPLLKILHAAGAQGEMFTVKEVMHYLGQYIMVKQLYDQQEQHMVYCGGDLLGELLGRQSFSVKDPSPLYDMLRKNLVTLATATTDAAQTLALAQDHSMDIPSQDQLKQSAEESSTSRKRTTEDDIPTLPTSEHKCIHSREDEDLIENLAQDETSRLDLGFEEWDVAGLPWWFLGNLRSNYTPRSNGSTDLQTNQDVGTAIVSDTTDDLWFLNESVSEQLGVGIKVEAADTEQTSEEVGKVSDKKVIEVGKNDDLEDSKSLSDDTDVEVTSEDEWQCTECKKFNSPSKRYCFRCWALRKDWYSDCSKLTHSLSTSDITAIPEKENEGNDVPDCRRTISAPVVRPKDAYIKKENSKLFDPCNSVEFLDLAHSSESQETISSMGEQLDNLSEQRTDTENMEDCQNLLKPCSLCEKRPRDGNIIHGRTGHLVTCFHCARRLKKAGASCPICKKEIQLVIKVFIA
Target sequence (Q00987 whole entry, looked up): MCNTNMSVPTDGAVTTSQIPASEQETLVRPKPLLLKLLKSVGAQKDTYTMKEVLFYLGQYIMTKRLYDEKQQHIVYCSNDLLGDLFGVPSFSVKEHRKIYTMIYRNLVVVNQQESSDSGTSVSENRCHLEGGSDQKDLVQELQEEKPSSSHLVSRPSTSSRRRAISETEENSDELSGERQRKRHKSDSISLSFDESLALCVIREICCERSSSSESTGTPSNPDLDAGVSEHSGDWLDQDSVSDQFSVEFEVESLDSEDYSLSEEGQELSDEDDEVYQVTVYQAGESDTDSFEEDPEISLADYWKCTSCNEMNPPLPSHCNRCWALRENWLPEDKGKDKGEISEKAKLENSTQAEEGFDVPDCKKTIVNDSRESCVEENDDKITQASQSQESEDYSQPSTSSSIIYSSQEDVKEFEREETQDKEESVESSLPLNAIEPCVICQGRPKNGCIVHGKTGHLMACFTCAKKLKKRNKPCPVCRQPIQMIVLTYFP
Numbers stand for hits; - = inactive; ? = inconclusive; . = no result given. Most compounds without a hit are left out; they make up all but 3.6% or so of the library.

SMILES	Peg3 prom inh	KKLEB tox	LGR2 antag	HSP90 inh	CF NFkB inh	Mdm2-MdmX inh
O=S(=O)(Nc1ccc(C(O)(C(F)(F)F)C(F)(F)F)cc1)c1ccc(Cl)c2nonc12	98	-	.	.	-	.
C[C@@H]1CN([C@@H](C)CO)C(=O)c2cccc(NS(=O)(=O)c3ccc(Cl)cc3)c2O[C@H]1CN(C)C(=O)NC1CCCCC1	.	.	-	.	.	.
COc1ccc(/C=N/NC(=S)Nc2cccc(C(=O)O)c2)cc1	-	-	75	-	-	-
COc1ccc(-c2cnc(N)nc2-c2ccc(OCc3ccccc3)cc2O)cc1	-	-	-	-	-	-
O=C(Nc1ccn(Cc2ccccc2F)n1)c1ccc(COc2ccc(Br)cc2)cc1	-	-64	-	-	-	-
Oc1ccccc1N=N/C(=N/Nc1ccccc1O)c1ccccc1	-	-	.	.	-	-
CCc1nc2ccc(C(=O)NCc3cccs3)cn2c1N(CC)Cc1cccc(Br)c1	57	-	-	.	-	.
COc1ccccc1/C=N/Nc1cc(C)nc2ccc(C)cc12	-	-	-	-	-	-
CN(C)CCCn1c2c3ccccc3ccc2c2oc(=O)c3ccccc3c21	97.4	-	-	.	-	.
COc1ccc(C(=O)NCCN(C)C)c2nc3ccccc3cc12	92	-	-	.	-	.
Cc1ccc(OCC(=O)NNC(=O)C(C)Sc2ncnc3sc(C)c(C)c23)cc1 (configuration not stated)	-	-	.	-	-	-
CC1=C(/C=C/C(C)=C/C=C/C(C)=C/C(=O)O)C(C)(C)CCC1	-	-	-	-	73	-
CCCC#Cc1cnc2c(c1)C(=O)N([C@@H](C)CO)C[C@@H](C)[C@H](CN(C)C(=O)c1ccc(F)cc1)O2	.	.	-	.	.	.
Cc1ccc(NC(=O)CCCc2c[nH]c3ccccc23)nc1	-	-	-	-	-	-
COc1cc(C=CC(=O)c2ccccc2)cc(OC)c1OC	97.5	-	-	.	-	.
CN1CCN(CC(O)COc2ccccc2)CC1 (configuration not stated)	-	-	-	-	-	-
COc1ccc(N2CCN(c3nc(NCCc4ccc(OC)c(OC)c4)nc(OC)n3)CC2)cc1	67	-	.	-	-	-
CCOc1ccc2nc(N(CCCN(C)C)C(=O)c3ccc(S(=O)(=O)N4CCc5ccccc5C4)cc3)sc2c1	-	-	-	-	-	-
CCOc1cc(CNc2ccc(N3CCOCC3)cc2)cc(Br)c1OCC	-	-	-	-	-	-
COc1ccc2nc(NC(=O)CC3Oc4ccccc4NC3=O)sc2c1 (configuration not stated)	-	-	-	-	-	-
COc1ccc(NC(=O)Nc2ccc3c(c2)C(=O)N([C@H](C)CO)C[C@H](C)[C@H](CN(C)S(=O)(=O)c2ccc(C)cc2)OCCCC[C@@H](C)O3)cc1	.	.	-	.	.	.
C[C@H](O)C#Cc1cnc2c(c1)C(=O)N([C@@H](C)CO)C[C@@H](C)[C@@H](CN(C)Cc1cccc(F)c1)O2	.	.	-	.	.	.
c1ccc(-c2nnc(NC3=NCCC3)o2)cc1	-	-	-	17	-	-
Cc1ccc(-c2cnc3c(Cl)c(C)nn3c2)cc1	-	-	57	-	-	-
CCSC1=C(C#N)C2(CCCCC2)C(C#N)=C(N)N1	-	-	-	-	-	-
SMILES	Peg3 prom inh	KKLEB tox	LGR2 antag	HSP90 inh	CF NFkB inh	Mdm2-MdmX inh
CCC(=O)Nc1ccc2c(c1)C(=O)N(C)C[C@H](OC)[C@@H](C)CN(Cc1ccccc1C(=O)O)[C@H](C)CO2	.	.	-	.	.	.
N#Cc1nc(Nc2cccc(Cl)c2)c2ncn(C3CCCC3)c2n1	-	-54	-	.	51	-
O=c1cc(N=Nc2ccc(Cl)cc2)[nH]c(=O)[nH]1	111	-	-	-	68	.
C[C@H]1CN([C@@H](C)CO)C(=O)c2cc(C3=CCCCC3)cnc2O[C@H]1CN(C)C(=O)C1CCOCC1	.	.	-	.	.	.
C[C@H]1CN([C@@H](C)CO)C(=O)c2cccc(NC(=O)Nc3ccccc3)c2O[C@H]1CN(C)Cc1ccc(-c2ccccc2)cc1	.	.	-	.	.	.
COc1cccc(Nc2nc(C(N)Cc3ccc(C(F)(F)F)cc3)cs2)n1 (configuration not stated)	99.5	-	-	.	-	.
C[C@@H]1CN([C@@H](C)CO)C(=O)c2cccc(NC(=O)C3CCOCC3)c2O[C@H]1CN(C)S(=O)(=O)c1cccs1	.	.	-	.	.	.
Cc1noc(C)c1S(=O)(=O)Nc1cccc2c1O[C@H](CN(C)Cc1ccc(Oc3ccccc3)cc1)[C@H](C)CN([C@@H](C)CO)C2=O	.	.	-	.	.	.
Cc1nc(N2CCN(c3ccccn3)CC2)c2c(C)c(C(=O)N3CCN(c4ccccc4F)CC3)sc2n1	72	-	-	-	-	.
CCOc1ccccc1NC(=O)NCc1ccc2c(c1)OCO2	67.7	-	-	-	-	-
CO[C@@H](CN(C)S(=O)(=O)c1cn(C)cn1)[C@H](C)CN(C(=O)Nc1ccc(F)cc1)[C@H](C)CO	.	.	-	.	.	.
N#Cc1ccc(-c2ccc3c(c2)[C@@H]2[C@@H](CCN2C(=O)c2ccccc2F)[C@@H](CO)N3)cc1	.	.	-	.	.	.
CN(C)CCNc1cccc2sc3ccc(O)cc3c(=O)c12	99	-	-	.	-	.
C[C@H](CO)N1C[C@H](C)[C@H](CN(C)C(=O)Nc2cccc3ccccc23)Oc2c(NC(=O)c3nc4ccccc4s3)cccc2C1=O	.	.	-	.	.	.
C#CCN(C[C@@H]1[C@@H](OC(=O)NCc2ccccc2F)[C@@H](OC(=O)NCc2ccccc2F)Cn2c(=O)ccc(=O)n21)S(=O)(=O)c1ccc(C)cc1	97	-85	68	.	77	.
Nc1[nH]nc2nc(N3CCCC3)nc(-c3ccccc3)c12	-	-	.	-	-	-
COc1ccc(/C=N/n2cnc3c([nH]c4ccc(C)cc43)c2=O)cc1CN1CCCC1	77	-	-	-	-	-
O=c1[nH]c(/C(Cl)=C/c2cc(Cl)ccc2O)nc2cc(Cl)ccc12	-	-53.1	.	-	-	-
COc1cccc(-c2ccc3c(c2)O[C@H](CN(C)C(=O)C2CCC2)[C@@H](C)CN([C@H](C)CO)S3(=O)=O)c1	.	.	-	.	.	.
Nc1ccc(N(c2ccccc2)c2ccc(N)cc2)cc1	-	-	.	-	87	-
O=c1c(Br)ccc(Br)cc1Br	95	-94	-	.	91	.
CCCCC[C@@H]1[C@@H]2C(=C(OCC)C[C@@H]3C(=O)N(c4ccccc4)C(=O)[C@H]23)[C@H](c2ccccc2)N1S(=O)(=O)c1ccc(C)cc1	-	-	-	.	-	.
COc1ccc(OC(C)C(=O)Nc2ccc([N+](=O)[O-])cc2)cc1 (configuration not stated)	-	-	-	-	-	-
CCC(C)c1ccc(C(C)NC(=S)NCc2ccc(F)cc2)cc1 (configuration not stated)	51.1	-	-	-	-	-
CN1C(=O)[C@@H]2C[C@@]3([C@@]45C[C@H]6C(=O)N(C)[C@@H](Cc7ccccc7)C(=O)N6[C@@H]4Nc4ccccc45)c4ccccc4N[C@H]3N2C(=O)[C@@H]1Cc1ccccc1	-	-	-	.	-	-
CCCCNC(=S)N(C)/N=C/c1c(F)c(F)c(F)c(F)c1F	71	-	-	-	-	-
